Experimental data taken from PubChem BioAssay AID605 (National Center for Advancing Translational Sciences (NCATS), 2007).
In all, about 71,000 compounds went through this assay and about 35 (0.05%) were called active. Calls follow the shape of the dose curve; as a rule, active = well fitted curve in the direction sought with a large enough effect; inconclusive = small, poorly fitted or top-dose-only effect, or effect the other way; inactive = flat fitted curve, though single readings scatter. A selection follows.

Biological target: tRNA threonylcarbamoyladenosine biosynthesis protein TsaE (Escherichia coli (strain K12)) (UniProt P0AF67)
Experiment: qHTS Assay for Inhibitors of YjeE
Details: purified YjeE enzyme, qHTS inhibition assay
Protocol: NIH Molecular Libraries Screening Centers Network [MLSCN]
NIH Chemical Genomics Center [NCGC]
Assay Provider: Eric Brown, McMaster University
YjeE is an essential E.coli protein of unknown function that binds adenosine diphosphate (ADP). A complex of YjeE and BODIPY Texas Red-labeled ADP probe (Invitrogen, catalog number A22359) is incubated with library members. Inhibitors of YjeE-ADP binding are detected by a decrease in the fluorescence polarization (FP) of the fluorophore. Purified YjeE was supplied by Chand Mangat and Eric Brown, McMaster University.
NCGC Assay Protocol Summary:
2 uM probe/10 uM YjeE in columns 1, 2, 5-48. Titration of ADP control (from 40 mM, then 1:2) pin-transferred to top half of column 2. Column 1 and bottom half of column 2 are neutral.
Two and a half uL of reagents were dispensed to 1536-well Greiner black plates. Compounds and controls (20 nL) were transferred via Kalypsys PinTool. The plates were incubated for 15 min at room temperature, and then read on ViewLux (Perkin-Elmer) High-throughput CCD imager using BODIPY polarization filter set and 30 seconds exposure time. During dispense, reagent bottle was kept submerged into 4 deg C water bath and all liquid lines were covered with aluminum foil to minimize probe and protein degradation.
Keywords: NIH Roadmap, MLSCN, MLI, MLSMR, qHTS, NCGC, YjeE

outcome, inactive:
Cc1ccc(O)c(NC(=O)COc2cc(C)ccc2C)c1, COc1ccc(-c2nc3cnc(N(C)C)nc3n(Cc3cccs3)c2=O)cc1, O=C(Cl)c1ccc([N+](=O)[O-])cc1, Cc1cc(C)cc(N)c1, CCOC(=O)N1CCN(C(=O)C2CC(c3ccc(F)cc3)=NO2)CC1 (stereo unspecified), Cc1ccc2c(c1)N(CC(=O)N1CCCc3ccccc31)C(=O)C(C)O2 (stereo unspecified), CCOc1cccc(/C(O)=C2/C(=O)C(=O)N(CCOC)C2c2ccncc2)c1 (stereo unspecified), CC1CC(C)CN(CC(=O)Nc2ccc(S(N)(=O)=O)cc2)C1 (stereo unspecified), CN(c1ccc(C(=O)N2CCc3ccccc3C2)cc1)S(C)(=O)=O, COc1ccccc1N1CCN(C(=O)c2cc3c(-c4ccc(Cl)cc4)nn(C)c3s2)CC1, Cn1c(CC(=O)Nc2ccccc2)nnc1SCC(=O)c1ccccc1, Cc1nnc(NC2=NCCCCC2)o1, Cn1cc(-c2nc3cnc(N4CCNCC4)nc3n(CCc3ccccc3)c2=O)c2ccccc21, COc1cccc(Nc2ncc3ncc(=O)n(C4CC4)c3n2)c1, CNC(=O)C1(C)C=CC2(CCCCC2)N1C(C)=O (stereo unspecified), COc1ccccc1CNc1ncnc2ccc(-c3ccc4c(c3)OCO4)cc12, COC(=O)[C@@]1(Cc2ccc(OC)cc2)[C@H]2c3cc(C(=O)N4CCCC4)n(Cc4ccc(OC(F)(F)F)cc4)c3C[C@H]2CN1C(=O)c1ccccc1, O=C(O)c1cccc(S(=O)(=O)NCCO)c1, COc1ccc(N)c(C)c1, O=C(Cn1ccc(=O)[nH]c1=O)Nc1ccc(C(=O)O)c(O)c1, COc1ccc(CC(=O)Nc2c3c(nn2-c2cccc(Cl)c2)CS(=O)C3)cc1 (stereo unspecified), COCCCN1C(=O)C(=O)/C(=C(/O)c2ccc3c(c2)CC(C)O3)C1c1cccnc1 (stereo unspecified), Cn1cc(-c2nc3cncnc3n(-c3ccccc3)c2=O)c2ccccc21, Cc1cc(Cl)c(S(=O)(=O)NCCC(=O)O)cc1OCC(N)=O, Cc1ccnc(SCCn2c(Br)nc3c2c(=O)[nH]c(=O)n3C)n1, CC(=NCc1ccc2c(c1)OCO2)C1=C(O)c2ccccc2C1=O, Cc1ccc2c(c1)sc1ncc(NC(=O)c3ccccc3)c(=O)n12, CCCCOc1ccc(Cl)cc1CSc1nncn1N, CCN(Cc1cc2cc(C)ccc2[nH]c1=O)S(=O)(=O)c1ccccc1, CSCC[C@H](NC(=O)NCCc1ccc(F)cc1)C(=O)O, O=C(Cn1cc2c(n1)CCCCC2)NCCN1CCOCC1, CC(=O)Nc1ccc(NC(=O)CN2CCCC(C)C2)c(Cl)c1 (stereo unspecified), COCCn1c(=O)c(-c2cccc(F)c2)nc2cncnc21, Oc1cc2c(cc1O)CN(C(=S)NCCc1ccc(Cl)cc1)CCC2, CN=C(NC#N)NCCSCc1nc[nH]c1C, COC(=O)c1nc(NC(=O)c2ccc(Cl)cc2)n[nH]1, NC(=O)CCCC1=NS(=O)(=O)c2ccccc2N1, COC(=O)c1c(NC(=O)CSc2nncs2)sc2c1CCCCC2, CC(=O)N(CC1CCCO1)C1(C(=O)NC2CCCC2)CCCCC1 (stereo unspecified), COc1ccc2[nH]cc(CCNc3nc(-c4cccc(NS(C)(=O)=O)c4)nc4ccccc34)c2c1, CCCCCN(C(=O)NC(=O)Nc1ccccc1OC)S(C)(=O)=O, Oc1ccc(O)c2c(O)cccc12, Cc1ccc(S(=O)(=O)NC(=O)N2CCCC(C)(C)C2)cc1, C=CCOC(=O)COCCC(C)C, CCC1=C/C(=C\c2ccc3c(c2)OCO3)C(=O)S1, COC(=O)N1CCC[C@@]2(CCN(C(=O)NC(C)C)C2)C1, O=S(=O)(NCc1ccccc1Cl)c1cnc[nH]1, CCCCn1c(SCC(=O)N2CCC(C(=O)OCC)CC2)nc2cc(S(N)(=O)=O)ccc21, CCCC(Cl)CCCC(Cl)CCC(Cl)CCC(Cl)CCC(Cl)CCCC(Cl)CCC (stereo unspecified), Nc1ccccc1N, N[C@@H](C(=O)O)c1ccc(P(=O)(O)O)cc1, CC(=O)OC(C(=O)NCCc1ccccc1)c1cccnc1 (stereo unspecified), COCc1[nH]nc2c1C(C1C=CCCC1)C(C#N)=C(N)O2 (stereo unspecified), O=C(c1csnn1)N1CCC[C@@]2(CCN(Cc3nccs3)C2)C1, COc1cc(Cl)c(C)cc1NC(=O)CSc1nnc(-c2ccco2)n1CC(C)C, O=C(Nc1cccc(F)c1)N1CC2(CCN(C(=O)c3csnn3)CC2)C1, Cc1cccc(CNc2cc(-c3ccccc3Cl)ncn2)c1, COC(=O)[C@@H]1[C@H]2C[C@H]3c4[nH]c5cc(OC)ccc5c4CCN3C[C@@H]2C[C@@H](OC(=O)c2cc(OC)c(OC)c(OC)c2)[C@@H]1OC, CCOc1ccccc1NC(=O)C1CCN(S(=O)(=O)c2c(C)nn(C)c2C)CC1, C=CCN1C(=O)C(O)(CC(=O)c2ccc(Cl)cc2)c2ccccc21 (stereo unspecified), CS(=O)(=O)N1CCCC(C(=O)N2CCOCC2)C1 (stereo unspecified), Clc1ccccc1-c1cc(NCCN2CCOCC2)ncn1, CCc1cc2c(=O)c(-c3ccon3)c(N)oc2cc1OC, CCn1c(SCC(=O)Nc2cc(C)ccc2C)nnc1-c1cnccn1, CC1=C(C(=O)OCc2ccccc2)C(c2ccc(C(F)(F)F)cc2)NC(=O)N1CCCCCC(=O)O (stereo unspecified), COC(=O)[C@@]1(C)C=C[C@@H](Cc2ccccc2)N1C(C)=O, O=C(Cn1cc(C(=O)c2cccs2)c2ccccc21)NCc1cccs1, O=C(c1cnccn1)N1CCC[C@@]2(CCN(Cc3ccncc3)C2)C1, COC(=O)CCCCCN1C(=O)NC(c2ccc(-c3ccccc3)cc2)C(C(=O)OCc2ccccc2)=C1C (stereo unspecified), Cc1ccc(Br)cc1, O=C1CC(N2CCN(C(c3ccccc3)c3ccccc3)CC2)C(=O)N1 (stereo unspecified), CCOc1ccc(C(=O)N(Cc2ccc(N(C)C)cc2)C2CCS(=O)(=O)C2)cc1 (stereo unspecified), C/C(=C\C(=O)c1ccccc1)Nc1cccc(O)c1, Cc1cc2nc3c(=O)[nH]c(=O)nc-3n(C[C@H](O)[C@H](O)[C@H](O)CO)c2cc1C, O=C(O)c1ccc(C(=O)c2ccccc2C(=O)O)cc1C(=O)O, Cc1ccc(-c2c3c(=O)n(C)c(=O)n(C)c3cn2-n2cnnc2)cc1, C=CC(=O)OCCOCCOCCOCCOC(=O)C=C, CCOc1ccc2c(c1)cc(CN(C(=O)CC)C1CCCCC1)c1nnnn12, Cc1nc2cnc(N3CCNCC3)nc2n(Cc2ccc(F)cc2)c1=O, COc1ccc2c(=O)cc(-c3ccccc3)oc2c1O, C=CCn1c(SCc2csc(C)n2)nc2scc(-c3ccc(C)o3)c2c1=O, C=CC(=C)CCC=C(C)C, Cc1ccc(NC(=O)N2CCC(C(=O)NCc3ccc(F)cc3)CC2)cc1, O=C(NCc1ccccc1)[C@H]1C[C@@H]1[C@H](NP(=O)(c1ccccc1)c1ccccc1)c1ccccc1, O=C1C(c2[nH]c3ccccc3c2O)=Nc2ccccc21, COc1c(C)c2c(c(O)c1C/C=C(\C)CCC(=O)O)C(=O)OC2, Fc1ccc2nc(-c3ccccc3)nc(SCc3nnc(-c4ccccc4)o3)c2c1, Cc1cc(Cl)ccc1OCC(=O)Oc1c(Cl)c(Cl)c(Cl)c(Cl)c1Cl, CCN(CC)CCCCn1c(-c2ccccc2)nc2c(N3CCOCC3)nc(C)nc21, CCNC(=O)CCc1nc(-c2ccc(C(C)(C)C)cc2)no1, c1cncc(CNc2ccnc(-c3ccc4c(c3)OCO4)n2)c1, Cc1cc(C)c2c(c1)c(C)cc1nnc(SCC(=O)NCc3ccco3)n12, Cc1ccc(-c2noc(-c3ccccc3C(=O)NCC3CCCO3)n2)cc1 (stereo unspecified), c1ccc2c(c1)-c1ccccc1C2N1CC2CCC(CC2)C1, CCC(=O)Nc1ccc(C(=O)Nc2ccc3c(c2)C(=O)N(CC2CCCO2)C3=O)cc1 (stereo unspecified), CSCC[C@H](NC(=O)NCc1cccs1)C(=O)O, Cc1cccn2c(=O)c3cc(C(=O)N4COCC4(C)C)n(C)c3nc12, CCC[C@@H]1C[C@@]1(CCC)[C@@H](NC(=O)c1ccccc1)c1ccc(C(=O)OC)cc1, Cc1nc(CNS(=O)(=O)c2ccc(Oc3ccccc3)cc2)cs1, O=C(c1csnn1)N1CCC2(CCN(Cc3nccs3)CC2)CC1, CC1(C)CCCC2=C1CC1C(=O)N(c3ccccc3)C(=O)C1C2 (stereo unspecified), COc1ccc(-c2cc(C(=O)NC(C(=O)O)C(C)C)c(C)o2)cc1OC (stereo unspecified), Cc1ccc(-c2nnn(CC(=O)N(CCO)C(C(=O)NC(C)(C)C)c3ccncc3)n2)cc1 (stereo unspecified), Cc1ccc(NC(=O)CCNS(=O)(=O)c2ccc3c(c2)oc(=O)n3C)cc1C, CCC/C=C(\CCC)C(NC(=O)Cc1ccccc1)c1ccc(C(=O)OC)cc1 (stereo unspecified), O=C1CC(c2cccc(Br)c2)C2=C(CCCC2=O)N1 (stereo unspecified), COc1ccc(-c2nc3cnc(Oc4ccccc4)nc3n(Cc3cccs3)c2=O)cc1, Oc1c(CN2CCOCC2)ccc(CN2CCOCC2)c1O, CC(=O)CSc1nnc(CSc2ncccn2)n1C1CCCCC1, CCN1CCN(C(=O)CN(C)S(=O)(=O)c2ccc(OC)cc2)CC1, CCOc1ccc(S(=O)(=O)n2ccnc2)c2ccccc12
